The record followed here is PubChem BioAssay (NCI).

Each structure is given as a SMILES string. The panel holds about 83,000 compounds, 20% with a hit somewhere; the sample as a whole holds those more often.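 Activity criterion: percent growth below 10, measured after cells in 96-well plates were exposed to a single compound concentration for 48 hours.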 Unmarked numbers belong to inactive results. Active and inactive are the calls of the source.

Test systems include HCT-15 colon; HT29 colon; SNB-75 CNS; U251 CNS; PC-3 prostate; SK-MEL-5 melanoma; UACC-62 melanoma; LOX IMVI melanoma; SK-MEL-28 melanoma; SNB-19 CNS.
What all share (test): NCI-60 one-dose screen, 48 h (100 = growth as untreated, 0 = no growth, -100 = all killed)
What all share (settings): 10 µM unless noted

`CN(C)CCNC(=O)n1cc(-c2ccncc2)c(-c2cc(O)cc(Cl)c2)n1`: the growth in the assay on HCT-15 colon was 77.1%; in the assay on HT29 colon, 88.5%; in the assay with SNB-75 CNS it was 103%; in the assay on U251 CNS, 81.6%; in the assay with PC-3 prostate it was 112%; in the assay on SK-MEL-5 melanoma it was 77.3%. In addition, the figures for the growth in the assay with UACC-62 melanoma, in the assay with LOX IMVI melanoma and with SK-MEL-28 melanoma were 36.4%, 76.3% and 35.2%, respectively.
Turning to `CCCCCCCCCCCCCCCCCC(=O)[O][Sn]([CH2]CCC)([CH2]CCC)[CH2]CCC`, the growth with HCT-15 colon was -82.6% (active); in the assay with HT29 colon, -52.2% (active); with SNB-75 CNS, -96.8% (active); with U251 CNS, -89.3% (active); with PC-3 prostate, -69.3% (active); in the assay on SK-MEL-5 melanoma, -99.9% (active). Further, the growth was -60.6% (active) in the assay on UACC-62 melanoma, -92.7% (active) in the assay on LOX IMVI melanoma and -94.8% (active) in the assay on SK-MEL-28 melanoma.
For the compound `CC(=O)Oc1ccccc1C(=O)Nc1ncc([N+](=O)[O-])s1`, the growth was 32.3% in the assay on HCT-15 colon; 44.9% with HT29 colon; 46.4% in the assay on SNB-75 CNS; 39.2% in the assay on U251 CNS; 10.1% with PC-3 prostate; 22.8% in the assay with SK-MEL-5 melanoma. The growth in the assay with UACC-62 melanoma is 1.31% (active); with LOX IMVI melanoma, 23.4%; with SK-MEL-28 melanoma, 49.3%.
On to `COc1ccc(/C=C/c2nc(NCCCN(C)C)c3ccccc3n2)cc1`, for which the growth in the assay with HCT-15 colon was 86.6%; in the assay with HT29 colon, 11.5%; in the assay with SNB-75 CNS, 42.8%; in the assay on U251 CNS it was -48.4% (active); with SK-MEL-5 melanoma it was 32.3%; in the assay on UACC-62 melanoma it was 104%. Also, the growth in the assay on LOX IMVI melanoma is -67.1% (active); in the assay with SK-MEL-28 melanoma, 77.5%.
As for `CCOC(=O)Cn1c(-c2nonc2NC(=O)c2ccccc2F)nc2ccccc21`, the growth in the assay with HCT-15 colon is 29.2%; with HT29 colon, 27.4%; with SNB-75 CNS it was 70.1%; in the assay with U251 CNS, 28.1%; in the assay with PC-3 prostate, 44.7%; in the assay with SK-MEL-5 melanoma, 32.4%. In addition, the growth with UACC-62 melanoma was 42.4%; in the assay on LOX IMVI melanoma, 10.3%; with SK-MEL-28 melanoma it was 71.1%.
On to `COc1cc(CN(c2ccc(C)cc2)C2OC(=O)c3ccccc32)cc(OC)c1OC` (centres undefined), for which the growth was 6.19% (active) with HCT-15 colon; 18.9% in the assay on HT29 colon; 6.43% (active) in the assay on SNB-75 CNS; 32.3% in the assay with U251 CNS; 51.8% with PC-3 prostate; 19.9% in the assay with SK-MEL-5 melanoma. Further, the values for the growth in the assay with UACC-62 melanoma, in the assay on LOX IMVI melanoma and in the assay on SK-MEL-28 melanoma were 45.9%, 42.7% and 51.8%, respectively.
On to `Cc1cccc(/C=N/n2c(-c3ccc(Cl)cc3)nc3c(Br)cc(Br)cc3c2=O)c1`, for which the growth in the assay with HCT-15 colon was 70.5%; in the assay on HT29 colon, 67.9%; with SNB-75 CNS, 45.9%; with U251 CNS, 43%; with PC-3 prostate it was 21.4%; in the assay on SK-MEL-5 melanoma it was 38.5%. In addition, the results for the growth with UACC-62 melanoma, in the assay with LOX IMVI melanoma and in the assay on SK-MEL-28 melanoma were 35.5%, 52.6% and 60.7%, respectively.
In the case of `CCN(CC)c1cc(C)c(Cc2c(OC)ccc3ccccc23)cc1C`, the growth in the assay with HCT-15 colon was 97.8%; in the assay with HT29 colon, 73.7%; with SNB-19 CNS, 93.2%; in the assay on U251 CNS, 94.9%; in the assay on PC-3 prostate, 83.9%; in the assay with SK-MEL-5 melanoma it was 99.4%. For the same compound, the growth with UACC-62 melanoma was 79.8%; in the assay with LOX IMVI melanoma it was 94.9%; with SK-MEL-28 melanoma it was 100%.
With `CC(C)(C)c1cc(C[P+](c2ccccc2)(c2ccccc2)c2ccccc2)cc(C(C)(C)C)c1O`, the growth in the assay on HCT-15 colon was 23.2%; with HT29 colon, -13.1% (active); with SNB-75 CNS it was 2.05% (active); in the assay on U251 CNS, 5.39% (active); in the assay on PC-3 prostate, -10.5% (active); with SK-MEL-5 melanoma it was -96.9% (active). Besides, the growth with UACC-62 melanoma was -3.2% (active); in the assay with LOX IMVI melanoma it was 5.93% (active); in the assay with SK-MEL-28 melanoma, 38.4%.
On to `Cc1c(C(=O)Nc2ccccc2F)sc2c(=O)[nH]cnc12`, for which the growth was 59% in the assay on HCT-15 colon; 63.8% in the assay on HT29 colon; 77.9% with SNB-75 CNS; 89.7% with U251 CNS; 81.9% in the assay with PC-3 prostate; 92.3% in the assay with SK-MEL-5 melanoma. In addition, the growth is 78.4% with UACC-62 melanoma, 85% in the assay with LOX IMVI melanoma and 94.3% with SK-MEL-28 melanoma.
Turning to `Cc1cc([N+](=O)[O-])c(C)cc1N`, the growth in the assay with HCT-15 colon was 105%; in the assay with HT29 colon it was 92.1%; in the assay on SNB-75 CNS, 86.7%; in the assay on U251 CNS, 103%; in the assay on PC-3 prostate, 88.6%; in the assay on SK-MEL-5 melanoma, 98.4%. Further, the growth was 95.5% in the assay with UACC-62 melanoma, 100% with LOX IMVI melanoma and 103% in the assay on SK-MEL-28 melanoma.
Regarding `CC(NC(=O)c1ccccc1)C(=O)Nc1ccccc1` (centres undefined), the growth with HCT-15 colon was 115%; in the assay with HT29 colon, 103%; in the assay on SNB-75 CNS, 88.3%; in the assay with U251 CNS, 101%; in the assay with PC-3 prostate, 92.8%; in the assay with SK-MEL-5 melanoma, 104%. The figures for the growth in the assay with UACC-62 melanoma, in the assay on LOX IMVI melanoma and in the assay with SK-MEL-28 melanoma were 104%, 99.6% and 115%, respectively.
For `CC(=O)Nc1ccc(/C=N/N2CCCCCC2)cc1`, the growth in the assay on HCT-15 colon is 102%; in the assay on HT29 colon it was 102%; in the assay on SNB-75 CNS, 86.2%; in the assay on U251 CNS it was 90.4%; in the assay with PC-3 prostate it was 109%; in the assay with SK-MEL-5 melanoma, 106%. Moreover, the growth with UACC-62 melanoma was 95.9%; with LOX IMVI melanoma, 101%; in the assay on SK-MEL-28 melanoma, 103%.
For `CCCCCCCCCCCCC1CCC(=O)O1` (centres undefined), the growth with HCT-15 colon was 91.7%; with HT29 colon, 90.6%; in the assay with SNB-75 CNS, 95%; in the assay with U251 CNS, 101%; in the assay with PC-3 prostate it was 95.8%; with SK-MEL-5 melanoma, 99.7%. In addition, the results for the growth in the assay on UACC-62 melanoma, with LOX IMVI melanoma and in the assay with SK-MEL-28 melanoma were 98.5%, 93.5% and 96.4%, respectively.
For `CCN1C(=O)N(CC)C2C1NC(=O)N2/N=C/C=C/c1ccccc1` (centres undefined), the growth with HCT-15 colon is 26.9%; in the assay with HT29 colon, 14.6%; in the assay with SNB-75 CNS, 30.8%; with U251 CNS, 38.8%; in the assay on PC-3 prostate, 34.6%; in the assay with SK-MEL-5 melanoma, 18%. For the same compound, the growth in the assay on UACC-62 melanoma is 20.6%; in the assay with LOX IMVI melanoma, 32.9%; in the assay on SK-MEL-28 melanoma, 53.2%.
